The values that follow come from paper PMC11062922 (Nature Chemical Biology, 2023).

Structures are written as SMILES. Like-named read-outs stand apart in the source and are kept apart here.

Parameters in all cases: species or system human, MV4-11 + K-562 + COLO205 + SK-N-BE2 + OVCAR-8
The subject of one assay is ADCK1. The following applies: read-out: apparent Kd; compound concentrations:100 nM and 1000 nM (sheet 'Samples'); n = 1.
For the next assay, the system named is AKT1. Particulars: read-out: apparent Kd; compound concentrations:100 nM and 1000 nM (sheet 'Samples'); n = 1.
The test system of the next assay is ATR. The following applies: read-out: apparent Kd; compound concentrations:100 nM and 1000 nM (sheet 'Samples'); n = 1.
Another assay concerns AURKA. Particulars: read-out: apparent Kd; compound concentrations:100 nM and 1000 nM (sheet 'Samples'); n = 1.
A further assay concerns BTK. Particulars: read-out: apparent Kd; compound concentrations:100 nM and 1000 nM (sheet 'Samples'); n = 1.
The next assay concerns CDK9. The following applies: read-out: apparent Kd; compound concentrations:100 nM and 1000 nM (sheet 'Samples'); n = 1.
The next assay concerns CLK1. Particulars: read-out: apparent Kd, n = 1.
For another assay, the system named is CLK4. The following applies: read-out: apparent Kd, n = 1.
Another assay relates to CSNK1A1. Particulars: read-out: apparent Kd; compound concentrations:100 nM and 1000 nM (sheet 'Samples'); n = 1.
For the next assay, the system named is CSNK1E. The following applies: read-out: apparent Kd; compound concentrations:100 nM and 1000 nM (sheet 'Samples'); n = 1.
The next assay deals with CSNK1G1. Particulars: read-out: apparent Kd; compound concentrations:100 nM and 1000 nM (sheet 'Samples'); n = 1.
In another assay the test system is CSNK1G3. The following applies: read-out: apparent Kd; compound concentrations:100 nM and 1000 nM (sheet 'Samples'); n = 1.
A further assay concerns DDX3X;DDX3Y. The following applies: read-out: apparent Kd; compound concentrations:100 nM and 1000 nM (sheet 'Samples'); n = 1.
In another assay the test system is EPHB3. Particulars: read-out: apparent Kd; compound concentrations:100 nM and 1000 nM (sheet 'Samples'); n = 1.
The next assay concerns GRK6. Particulars: read-out: apparent Kd; compound concentrations:100 nM and 1000 nM (sheet 'Samples'); n = 1.
Another assay has as its system HSP90B1. Particulars: read-out: apparent Kd; compound concentrations:100 nM and 1000 nM (sheet 'Samples'); n = 1.
A further assay relates to LYN. The following applies: read-out: apparent Kd; compound concentrations:100 nM and 1000 nM (sheet 'Samples'); n = 1.
The next assay concerns MAP2K1. The following applies: read-out: apparent Kd; compound concentrations:100 nM and 1000 nM (sheet 'Samples'); n = 1.
The next assay deals with MAP2K2. The following applies: read-out: apparent Kd; compound concentrations:100 nM and 1000 nM (sheet 'Samples'); n = 1.
The test system of another assay is MAPK1. The following applies: read-out: apparent Kd; compound concentrations:100 nM and 1000 nM (sheet 'Samples'); n = 1.
In a further assay the test system is MAPK3. Particulars: read-out: apparent Kd; compound concentrations:100 nM and 1000 nM (sheet 'Samples'); n = 1.
Another assay concerns MCM5. Particulars: read-out: apparent Kd; compound concentrations:100 nM and 1000 nM (sheet 'Samples'); n = 1.
A further assay deals with MET. Particulars: read-out: apparent Kd; compound concentrations:100 nM and 1000 nM (sheet 'Samples'); n = 1.
In a further assay the test system is OPA1. Particulars: read-out: apparent Kd; compound concentrations:100 nM and 1000 nM (sheet 'Samples'); n = 1.
The test system of a further assay is PHKG2. Particulars: read-out: apparent Kd; compound concentrations:100 nM and 1000 nM (sheet 'Samples'); n = 1.
Another assay relates to PI4KA. Particulars: read-out: apparent Kd; compound concentrations:100 nM and 1000 nM (sheet 'Samples'); n = 1.
Another assay relates to PI4KB. The following applies: read-out: apparent Kd; compound concentrations:100 nM and 1000 nM (sheet 'Samples'); n = 1.
A further assay has as its system PIK3CA. The following applies: read-out: apparent Kd; compound concentrations:100 nM and 1000 nM (sheet 'Samples'); n = 1.
The subject of another assay is PIK3CB. Particulars: read-out: apparent Kd; compound concentrations:100 nM and 1000 nM (sheet 'Samples'); n = 1.
For the next assay, the system named is PIM1. Particulars: read-out: apparent Kd; compound concentrations:100 nM and 1000 nM (sheet 'Samples'); n = 1.
For a further assay, the system named is PIM3. Particulars: read-out: apparent Kd; compound concentrations:100 nM and 1000 nM (sheet 'Samples'); n = 1.
The test system of the next assay is PRKACA. The following applies: read-out: apparent Kd; compound concentrations:100 nM and 1000 nM (sheet 'Samples'); n = 1.
In the next assay the test system is PRKDC. Particulars: read-out: apparent Kd; compound concentrations:100 nM and 1000 nM (sheet 'Samples'); n = 1.
In the next assay the test system is RAB14. Particulars: read-out: apparent Kd; compound concentrations:100 nM and 1000 nM (sheet 'Samples'); n = 1.
The test system of a further assay is RAB5C. Particulars: read-out: apparent Kd; compound concentrations:100 nM and 1000 nM (sheet 'Samples'); n = 1.
Another assay relates to RPS6KA3. The following applies: read-out: apparent Kd; compound concentrations:100 nM and 1000 nM (sheet 'Samples'); n = 1.
The next assay concerns RPS6KA6. The following applies: read-out: apparent Kd; compound concentrations:100 nM and 1000 nM (sheet 'Samples'); n = 1.
For another assay, the system named is SKIV2L2. Particulars: read-out: apparent Kd; compound concentrations:100 nM and 1000 nM (sheet 'Samples'); n = 1.
For another assay, the system named is SLC25A5. The following applies: read-out: apparent Kd; compound concentrations:100 nM and 1000 nM (sheet 'Samples'); n = 1.
In a further assay the test system is T1, T10.
T1 construct: gene NAT10
Particulars: read-out: apparent Kd; compound concentrations:100 nM and 1000 nM (sheet 'Samples'); n = 1.

The subject of another assay is TBK1. Particulars: read-out: apparent Kd; compound concentrations:100 nM and 1000 nM (sheet 'Samples'); n = 1.
For another assay, the system named is TEC. Particulars: read-out: apparent Kd; compound concentrations:100 nM and 1000 nM (sheet 'Samples'); n = 1.
The next assay relates to ULK3. Particulars: read-out: apparent Kd; compound concentrations:100 nM and 1000 nM (sheet 'Samples'); n = 1.
The next assay has as its system VDAC3. The following applies: read-out: apparent Kd; compound concentrations:100 nM and 1000 nM (sheet 'Samples'); n = 1.
The next assay relates to ADCK3. The following applies: read-out: apparent Kd, compound concentrations: 100 nM and 1000 nM (sheet 'Samples'), n = 1.
Another assay concerns FER. Particulars: read-out: apparent Kd; compound concentrations: 100 nM and 1000 nM (sheet 'Samples'), CATDS: 0.15534788887379899; n = 1.
For the next assay, the system named is FES. Particulars: read-out: apparent Kd; compound concentrations: 100 nM and 1000 nM (sheet 'Samples'), CATDS: 6.2151263603986602E-2; n = 1.
The subject of the next assay is IGF1R. The following applies: read-out: apparent Kd; compound concentrations: 100 nM and 1000 nM (sheet 'Samples'), CATDS: 0.14317930106922699; n = 1.
In the next assay the test system is INSR. Particulars: read-out: apparent Kd; compound concentrations: 100 nM and 1000 nM (sheet 'Samples'), CATDS: 0.19841534550213699; n = 1.
The test system of the next assay is PLK1. Particulars: read-out: apparent Kd; compound concentrations: 100 nM and 1000 nM (sheet 'Samples'), CATDS: 5.09869917251893E-2; n = 1.
The next assay concerns PRKCZ. Particulars: read-out: apparent Kd; compound concentrations: 100 nM and 1000 nM (sheet 'Samples'), CATDS: 4.7711419359540999E-2; n = 1.
The test system of a further assay is PTK2B. Particulars: read-out: apparent Kd; compound concentrations: 100 nM and 1000 nM (sheet 'Samples'), CATDS: 0.144435732024948; n = 1.
The next assay deals with PTK2. Particulars: read-out: apparent Kd; compound concentrations: 100 nM and 1000 nM (sheet 'Samples'), CATDS: 9.0293978496921806E-2; n = 1.
A further assay has as its system RIPK3. The following applies: read-out: apparent Kd; compound concentrations: 100 nM and 1000 nM (sheet 'Samples'), CATDS: 4.6981822696137099E-2; n = 1.
A further assay has as its system TNK1. The following applies: read-out: apparent Kd; compound concentrations: 100 nM and 1000 nM (sheet 'Samples'), CATDS: 8.1384476326193098E-2; n = 1.
Another assay concerns TTK. Particulars: read-out: apparent Kd; compound concentrations: 100 nM and 1000 nM (sheet 'Samples'), CATDS: 4.6872796614934702E-2; n = 1.
In a further assay the test system is ADRBK1. Particulars: read-out: apparent Kd; compound concentrations: 100 nM and 1000 nM (sheet 'Samples'), CATDS: 0.28294798490762901; n = 1.
The subject of the next assay is AKT2. The following applies: read-out: apparent Kd; compound concentrations: 100 nM and 1000 nM (sheet 'Samples'), CATDS: 0.297394073145339; n = 1.
[1] abbreviates: compound concentrations:100 nM and 1000 nM (sheet 'Samples').

Turning to `Cc1cnc(Nc2ccc(F)cc2Cl)nc1-c1c[nH]c(C(=O)N[C@H](CO)c2cccc(Cl)c2)c1` [Vertex11e], the potency estimated from few doses in the assay on ADCK1 was 1.21 µM; in the assay with AKT1, 1.2 µM; with ATR, 0.89 µM; in the assay with AURKA, 0.745 µM; in the assay with BTK it was 0.88 µM; in the assay on CDK9, 1.81 µM. Further, the potency estimated from few doses with CLK1 (setting [1]) is 1.15 µM; in the assay with CLK4 (setting [1]), 1.25 µM; in the assay with CSNK1A1, 0.969 µM; in the assay with CSNK1E, 1.22 µM; with CSNK1G1, 2.06 µM; in the assay with CSNK1G3, 1.23 µM. For the same compound, the potency estimated from few doses with DDX3X;DDX3Y is 1.22 µM; in the assay on EPHB3 it was 2.33 µM; in the assay with GRK6 it was 1.29 µM; in the assay on HSP90B1, 1.07 µM; with LYN, 1.32 µM; with MAP2K1, 1.35 µM. Further, the potency estimated from few doses in the assay with MAP2K2 is 1.43 µM; in the assay on MAPK1, 0.0449 µM; with MAPK3, 0.0778 µM; with MCM5, 1.27 µM; with MET, 2.32 µM; with OPA1, 0.802 µM. The potency estimated from few doses with PHKG2 is 2.48 µM; with PI4KA it was 1.38 µM; in the assay on PI4KB, 0.0592 µM; with PIK3CA it was 0.142 µM; with PIK3CB, 0.851 µM; with PIM1 it was 0.939 µM. The potency estimated from few doses was 0.34 µM in the assay on PIM3; 1.86 µM in the assay with PRKACA; 0.723 µM in the assay on PRKDC; 0.655 µM with RAB14; 1.33 µM with RAB5C; 1.54 µM with RPS6KA3. In addition, the potency estimated from few doses is 0.628 µM in the assay on RPS6KA6; 1.59 µM in the assay with SKIV2L2; 1.45 µM in the assay with SLC25A5; 0.952 µM with T10; 1.29 µM with TBK1; 1.32 µM with TEC. In addition, the potency estimated from few doses was 1.53 µM in the assay on ULK3 and 1.38 µM with VDAC3.
With `COc1cc(C)c(NC(=O)CN(C)C)cc1Nc1nc(Nc2cccc(F)c2C(N)=O)c2cc[nH]c2n1` [GSK2213727A], the potency estimated from few doses in the assay on ADCK3 (CATDS: 5.9808730869804497E-2) is 0.688 µM; in the assay with CLK1 (compound concentrations: 100 nM and 1000 nM (sheet 'Samples'), CATDS: 7.7083223058971695E-2), 0.335 µM; with CLK4 (compound concentrations: 100 nM and 1000 nM (sheet 'Samples'), CATDS: 5.4708251309819003E-2), 0.936 µM; with FER it was 0.0827 µM; with FES it was 0.609 µM; in the assay with IGF1R, 0.0947 µM. Also, the potency estimated from few doses with INSR was 0.0567 µM; with PLK1 it was 1.23 µM; with PRKCZ, 1.66 µM; in the assay with PTK2B, 0.0933 µM; in the assay on PTK2, 0.231 µM; in the assay with RIPK3, 1.79 µM. Besides, the potency estimated from few doses with TNK1 was 0.293 µM; in the assay with TTK, 1.81 µM.
For `O=C1NC(=O)C(c2c[nH]c3ccccc23)=C1c1ccccc1` [RO0316849-000], the potency estimated from few doses in the assay on ADCK3 (CATDS: 0.47545697813848398) is 0.812 µM; with ADRBK1 it was 2.27 µM; with AKT2, 2.01 µM.
